# Reference: PubChem BioAssay (NCI)
# This is part of a sample that, as a whole, favours compounds with a hit. Of some 83,000 tested, about 20% had one in any assay.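 96-well plates, one dose, 48 hours. Percent growth reported; active if below 10.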 Active and inactive are the calls of the source.
# Test system: MOLT-4 leukemia
# Experiment: NCI-60 one-dose screen, 48 h (100 = growth as untreated, 0 = no growth, -100 = all killed)
# Conditions: 10 µM unless noted
row,SMILES,growth
1,O=C(O)Cc1cccc2ccccc12,9.03% (active)
2,O=c1[nH]c(=O)c2cc(Cl)cc(Cl)c2[nH]1,95.7% (inactive)
3,C=CCC(OC(C)=O)c1ccc(OC)c(OC)c1 (stereo not given),-29% (active)
4,COC(=O)Cc1cc(COC(C)=O)ccc1C,98.4% (inactive)
5,CCCCCCCCCCCCCCCCCC(=O)NCCNC(=O)CCCCCCCCCCCCCCCCC,67.2% (inactive)
6,CC(=O)c1cccc(N(C)S(=O)(=O)c2ccc(C)cc2)c1,94.9% (inactive)
7,N#CC1(O)CCCCC1,102% (inactive)
8,CC(=O)OC(C)c1cccc(C#N)c1 (stereo not given),102% (inactive)
9,CCN(C(C)=O)c1ccc([N+](=O)[O-])cc1,95.6% (inactive)
10,CC(C)=CCC[C@@H](C)[C@H]1CC[C@@]2(C)C3=C(CC[C@]12C)[C@@]1(C)CC[C@H](O)C(C)(C)[C@@H]1CC3,99% (inactive)
11,CCOc1ccc(C(=O)NCC(C)C)cc1,100% (inactive)
12,CCOC(=O)C(C#N)=C1CCN(C)CC1,58.5% (inactive)
13,CCOC(C=O)OCC,85.2% (inactive)
14,Cc1nc(O)cc(=O)[nH]1,103% (inactive)
15,COC1OC(C(O)C(O)CO)C(O)C(O)C1O (stereo not given),105% (inactive)
16,NC(=O)OCCO,97.7% (inactive)
17,O=C(CC(CC(=O)c1ccccc1)c1ccccn1)c1ccccc1,102% (inactive)
18,ON1CCCC1,81% (inactive)
19,CC(=O)c1cccc(NS(=O)(=O)c2ccc(C)cc2)c1,73.9% (inactive)
20,CC(=O)NC(CCc1ccc(Cl)c(Cl)c1)c1cccc(O)c(=O)c1 (stereo not given),4.68% (active)
